Hit rate of the full screen: of about 5,500 compounds, about 2,000 (36%) were called active. Another 18% or so got no clear call; they are omitted. No stated cut-off is given here; in the data, active means normalized growth mostly below about 0.91 (no sharp cut-off); inconclusive means no clear call, values can overlap the other calls; inactive means mostly above about 0.92. This is one part of the list.
Assay: chemical genetic growth profiling, strain panel (AID 1159580);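 further: tested at 20 µM; growth read once vehicle control cultures reached saturation at 30 °C; 1 = growth at the plate median or of vehicle wells; lower values mean less growth of the strain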
Settings: growth OD

Measured: normalized growth

CC(Oc1ccccc1)C(=O)N[C@@H]1C(=O)N2[C@@H]1SC(C)(C)[C@@H]2C(=O)O (some centres not stated)
inactive: S. cerevisiae deletion strains, locus YJR075W, strain HOC1, active compounds read low 1.01 | S. cerevisiae deletion strains, locus YKL009W, strain mrt4, active compounds read low 0.995 | S. cerevisiae deletion strains, locus YKL068W, active compounds read low 1.01 | S. cerevisiae deletion strains, locus YKL085W, strain MDH1 (second series), active compounds read low 1 | S. cerevisiae deletion strains, locus YKL085W, strain MDH1, active compounds read low 1 | S. cerevisiae deletion strains, locus YKL160W, strain elf1, active compounds read low 0.985 | S. cerevisiae deletion strains, locus YKL190W, strain CNB1, active compounds read low 1.01 | S. cerevisiae deletion strains, locus YKR001C, strain vps1, active compounds read low 1.02 | S. cerevisiae deletion strains, locus YKR026C, strain gcn3, active compounds read low 0.993 | S. cerevisiae deletion strains, locus YKR091W, strain srl3, active compounds read low 0.993 | S. cerevisiae deletion strains, locus YLL001W, strain dnm1, active compounds read low 0.983 | S. cerevisiae deletion strains, locus YLL026W, active compounds read low 0.998 | S. cerevisiae deletion strains, locus YLL041C, strain sdh2, active compounds read low 0.992 | S. cerevisiae deletion strains, locus YLR027C, strain aat2, active compounds read low 1 | S. cerevisiae deletion strains, locus YLR039C, strain RIC1, active compounds read low 1.02 | S. cerevisiae deletion strains, locus YLR058C, strain SHM2, active compounds read low 1.01 | S. cerevisiae deletion strains, locus YLR102C, strain apc9, active compounds read low 1.02 | S. cerevisiae deletion strains, locus YLR113W, strain HOG1, active compounds read low 1.01 | S. cerevisiae deletion strains, locus YLR221C, strain rsa3, active compounds read low 0.981 | S. cerevisiae deletion strains, locus YLR258W, strain gsy2, active compounds read low 0.986 | S. cerevisiae deletion strains, locus YLR262C, strain YPT6 (second series), active compounds read low 1.01 | S. cerevisiae deletion strains, locus YLR262C, strain YPT6, active compounds read low 1.04 | S. cerevisiae deletion strains, locus YLR268W, strain sec22, active compounds read low 1.03 | S. cerevisiae deletion strains, locus YLR320W, strain mms22, active compounds read low 0.984 | S. cerevisiae deletion strains, locus YLR330W, strain CHS5, active compounds read low 1.01 | S. cerevisiae deletion strains, locus YLR342W, strain FKS1 (second series), active compounds read low 1 | S. cerevisiae deletion strains, locus YLR342W, strain FKS1, active compounds read low 1 | S. cerevisiae deletion strains, locus YLR357W, strain rsc2, active compounds read low 0.978 | S. cerevisiae deletion strains, locus YLR370C, strain arc18, active compounds read low 0.992 | S. cerevisiae deletion strains, locus YLR371W, strain rom2, active compounds read low 1.02 | S. cerevisiae deletion strains, locus YLR384C, strain iki3, active compounds read low 0.992 | S. cerevisiae deletion strains, locus YLR418C, strain cdc73, active compounds read low 1.04 | S. cerevisiae deletion strains, locus YML016C, strain PPZ1, active compounds read low 1.02 | S. cerevisiae deletion strains, locus YML032C, strain rad52, active compounds read low 1.02 | S. cerevisiae deletion strains, locus YML120C, strain ndi1, active compounds read low 0.985 | S. cerevisiae deletion strains, locus YML124C, strain tub3, active compounds read low 1.02 | S. cerevisiae deletion strains, locus YMR058W, strain fet3, active compounds read low 1 | S. cerevisiae deletion strains, locus YMR078C, strain ctf18, active compounds read low 1.03 | S. cerevisiae deletion strains, locus YMR125W, strain sto1, active compounds read low 0.992 | S. cerevisiae deletion strains, locus YMR129W, active compounds read low 0.99 | S. cerevisiae deletion strains, locus YMR205C, strain PFK2, active compounds read low 0.995 | S. cerevisiae deletion strains, locus YMR223W, strain ubp8, active compounds read low 1.01 | S. cerevisiae deletion strains, locus YMR231W, strain pep5, active compounds read low 1 | S. cerevisiae deletion strains, locus YMR263W, strain SAP30, active compounds read low 1.01 | S. cerevisiae deletion strains, locus YMR307W, strain GAS1, active compounds read low 1.02 | S. cerevisiae deletion strains, locus YNL067W, strain RPL9B, active compounds read low 1.01 | S. cerevisiae deletion strains, locus YNL071W, strain lat1, active compounds read low 0.996 | S. cerevisiae deletion strains, locus YNL128W, strain TEP1, active compounds read low 1.02 | S. cerevisiae deletion strains, locus YNL153C, strain GIM3, active compounds read low 1.01 | S. cerevisiae deletion strains, locus YNL183C, strain NPR1, active compounds read low 0.972 | S. cerevisiae deletion strains, locus YNL209W, strain ssb2, active compounds read low 0.996 | S. cerevisiae deletion strains, locus YNL233W, strain BNI4, active compounds read low 1.02 | S. cerevisiae deletion strains, locus YNL248C, strain rpa49, active compounds read low 0.991 | S. cerevisiae deletion strains, locus YNL250W, strain rad50, active compounds read low 1.03 | S. cerevisiae deletion strains, locus YNL271C, strain bni1, active compounds read low 1.02 | S. cerevisiae deletion strains, locus YNL298W, strain CLA4, active compounds read low 1.03 | S. cerevisiae deletion strains, locus YNL307C, strain MCK1, active compounds read low 1.03 | S. cerevisiae deletion strains, locus YNL322C, strain KRE1 (second series), active compounds read low 1.01 | S. cerevisiae deletion strains, locus YNL322C, strain KRE1, active compounds read low 1.01 | S. cerevisiae deletion strains, locus YNR049C, strain mso1, active compounds read low 0.992 | S. cerevisiae deletion strains, locus YNR052C, strain pop2, active compounds read low 1.02 | S. cerevisiae deletion strains, locus YOL006C, strain TOP1, active compounds read low 1.05 | S. cerevisiae deletion strains, locus YOL012C, strain htz1 1.34 | S. cerevisiae deletion strains, locus YOL147C, strain pex11, active compounds read low 1.02 | S. cerevisiae deletion strains, locus YOR001W, strain rrp6, active compounds read low 1 | S. cerevisiae deletion strains, locus YOR061W, strain CKA2, active compounds read low 1.02 | S. cerevisiae deletion strains, locus YOR069W, strain VPS5, active compounds read low 1.01 | S. cerevisiae deletion strains, locus YOR070C, strain gyp1, active compounds read low 0.992 | S. cerevisiae deletion strains, locus YOR080W, strain dia2, active compounds read low 0.988 | S. cerevisiae deletion strains, locus YOR083W, strain WHI5, active compounds read low 0.984 | S. cerevisiae deletion strains, locus YOR106W, strain vam3, active compounds read low 0.979 | S. cerevisiae deletion strains, locus YOR136W, strain idh2, active compounds read low 1.02 | S. cerevisiae deletion strains, locus YOR144C, strain elg1, active compounds read low 1.03 | S. cerevisiae deletion strains, locus YOR184W, strain ser1, active compounds read low 1.02 | S. cerevisiae deletion strains, locus YOR231W, strain MKK1, active compounds read low 1.02 | S. cerevisiae deletion strains, locus YOR265W, strain rbl2, active compounds read low 0.991 | S. cerevisiae deletion strains, locus YOR270C, strain vph1, active compounds read low 1.04 | S. cerevisiae deletion strains, locus YOR290C, strain snf2, active compounds read low 1.03 | S. cerevisiae deletion strains, locus YOR316C, strain cot1, active compounds read low 1.02 | S. cerevisiae deletion strains, locus YPL051W, strain arl3, active compounds read low 1.01 | S. cerevisiae deletion strains, locus YPL055C, strain LGE1, active compounds read low 1.02 | S. cerevisiae deletion strains, locus YPL078C, strain atp4, active compounds read low 0.994 | S. cerevisiae deletion strains, locus YPL106C, strain sse1, active compounds read low 0.968 | S. cerevisiae deletion strains, locus YPL240C, strain hsp82, active compounds read low 0.994 | S. cerevisiae deletion strains, locus YPL241C, strain CIN2, active compounds read low 1.01 | S. cerevisiae deletion strains, locus YPL256C, strain CLN2, active compounds read low 1.03 | S. cerevisiae deletion strains, locus YPR119W, strain clb2, active compounds read low 1.02 | S. cerevisiae deletion strains, locus YPR141C, strain kar3, active compounds read low 1.02 | S. cerevisiae deletion strains, locus YPR163C, strain tif3, active compounds read low 1.04 | S. cerevisiae deletion strains, locus YPR167C, strain met16, active compounds read low 1.02 | S. cerevisiae deletion strains, strain wtn01, active compounds read low 1.02 | S. cerevisiae strains, strain wild type, active compounds read low 1.02

From PubChem BioAssay AID1159580 (chemical genetic matrix, 2015)
